Data taken from PubChem BioAssay AID1159580 (chemical genetic matrix, 2015).
Values joined by “and” are separate entries in the source; they are usually repeats but may differ in a detail not shown here. Equal entries are not always repeated. The whole screen tested about 5,500 compounds, of which about 2,000 (36%) were called active. Inconclusive results (about 18%) are left out. No stated cut-off is given here; in the data, active means normalized growth mostly below about 0.91 (no sharp cut-off); inconclusive means no clear call, values can overlap the other calls; inactive means mostly above about 0.92. The list shows a part of the results.

Test: chemical genetic growth profiling, strain panel (AID 1159580);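 further: tested at 20 µM; growth read once vehicle control cultures reached saturation at 30 °C; 1 = growth at the plate median or of vehicle wells; lower values mean less growth of the strain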
Conditions: S. cerevisiae deletion strains, growth OD

Measured: normalized growth

CC(Cc1ccc(O)c(O)c1)(NN)C(=O)O (stereo not drawn)
inactive: locus YAL021C, strain ccr4, active compounds read low 1 | locus YAL026C, strain drs2, active compounds read low 1 | locus YAL030W, strain snc1, active compounds read low 0.997 | locus YBL061C, strain skt5, active compounds read low 1.01 | locus YBR009C, strain hhf1, active compounds read low 0.982 | locus YBR021W, strain FUR4, active compounds read low 1.01 | locus YBR023C, strain chs3, active compounds read low 0.976 | locus YBR171W, strain sec66, active compounds read low 1.01 | locus YBR229C, strain ROT2, active compounds read low 1 | locus YBR231C, strain swc5, active compounds read low 0.997 | locus YBR279W, strain paf1, active compounds read low 0.988 | locus YCL011C, strain gbp2, active compounds read low 1.02 | locus YCL016C, strain dcc1, active compounds read low 1.01 | locus YCL029C, strain bik1, active compounds read low 1.02 | locus YCL069W, strain vba3, active compounds read low 1 | locus YCR088W, strain abp1, active compounds read low 1 | locus YDL005C, strain med2, active compounds read low 1 | locus YDL035C, strain GPR1, active compounds read low 1 | locus YDL040C, strain nat1, active compounds read low 1 | locus YDL074C, strain BRE1, active compounds read low 0.972 | locus YDL101C, strain DUN1, active compounds read low 1.02 | locus YDL134C, strain PPH21, active compounds read low 1.04 | locus YDL185W, strain tfp1, active compounds read low 0.989 | locus YDL192W, strain arf1, active compounds read low 1.01 | locus YDR001C, strain nth1, active compounds read low 0.994 | locus YDR069C, strain doa4, active compounds read low 0.99 | locus YDR101C, strain arx1, active compounds read low 1 | locus YDR137W, strain rgp1, active compounds read low 1.04 | locus YDR159W, strain sac3, active compounds read low 1 | locus YDR162C, strain NBP2, active compounds read low 1.01 | locus YDR195W, strain ref2 0.972 | locus YDR297W, strain sur2, active compounds read low 1 | locus YDR318W, strain mcm21, active compounds read low 1.01 | locus YDR334W, strain swr1, active compounds read low 0.999 | locus YDR335W, strain msn5, active compounds read low 0.982 | locus YDR388W, active compounds read low 1.01 | locus YDR392W, strain spt3, active compounds read low 0.985 | locus YDR502C, strain sam2, active compounds read low 1.01 | locus YEL003W, strain gim4, active compounds read low 0.991 | locus YEL037C, strain rad23, active compounds read low 1.02 | locus YEL061C, strain CIN8 (second series), active compounds read low 0.999 | locus YEL061C, strain CIN8, active compounds read low 1.01 | locus YER015W, strain faa2, active compounds read low 0.984 | locus YER016W, strain bim1, active compounds read low 1.01 | locus YER110C, active compounds read low 1.02 | locus YER111C, strain swi4, active compounds read low 1.01 | locus YER155C, strain BEM2 (second series), active compounds read low 1.01 | locus YER155C, strain BEM2, active compounds read low 0.999 | locus YER167W, strain BCK2, active compounds read low 1.01 | locus YFR010W, strain ubp6, active compounds read low 0.986 | locus YGL078C, strain dbp3, active compounds read low 0.979 | locus YGL086W, strain mad1, active compounds read low 1.02 | locus YGL167C, strain pmr1, active compounds read low 1 | locus YGL173C, strain kem1, active compounds read low 1.03 | locus YGL227W, strain vid30, active compounds read low 0.989 | locus YGL240W, strain doc1, active compounds read low 1 | locus YGL248W, strain PDE1, active compounds read low 0.991 | locus YGL253W, strain hxk2, active compounds read low 0.997 | locus YGR078C, strain PAC10, active compounds read low 0.966 | locus YGR135W, strain pre9, active compounds read low 1.01 | locus YGR229C, strain SMI1, active compounds read low 0.992 | locus YGR252W, strain gcn5, active compounds read low 1.01 | locus YHR013C, strain ard1, active compounds read low 1.04 | locus YHR027C, strain rpn1, active compounds read low 0.995 | locus YHR030C, strain SLT2, active compounds read low 0.997 and 0.958 | locus YHR079C, strain IRE1 (second series), active compounds read low 1.02 | locus YHR079C, strain IRE1, active compounds read low 0.961 | locus YHR094C, strain hxt1, active compounds read low 1.01 | locus YHR129C, strain ARP1, active compounds read low 1.01 | locus YHR142W, strain chs7, active compounds read low 1.02 | locus YHR200W, strain rpn10, active compounds read low 1.01 | locus YIL066C, strain RNR3, active compounds read low 0.965 | locus YIL073C, strain SPO22, active compounds read low 1.14 | locus YIL125W, strain kgd1, active compounds read low 1 | locus YIR030C, strain dcg1, active compounds read low 1.01 | locus YJL092W, strain hpr5, active compounds read low 0.997 | locus YJL095W, strain BCK1 (second series), active compounds read low 0.996 | locus YJL095W, strain BCK1, active compounds read low 1 and 0.954 | locus YJL115W, strain asf1, active compounds read low 0.983 | locus YJL129C, strain trk1, active compounds read low 1.02 | locus YJL134W, strain LCB3, active compounds read low 1 | locus YJL154C, strain vps35, active compounds read low 1.01 | locus YJL164C, strain tpk1, active compounds read low 1.01 | locus YJL166W, strain qcr8, active compounds read low 1.02 | locus YJL168C, strain set2, active compounds read low 1.01 | locus YJL187C, strain SWE1 (second series), active compounds read low 1 | locus YJR043C, strain POL32, active compounds read low 1.01 | locus YJR066W, strain TOR1, active compounds read low 0.936
